12 molecules from PubChem BioAssay AID2061304 (National Center for Advancing Translational Sciences (NCATS), 2025) can be followed below.

Records with an inconclusive call do not appear. Calls of active or inactive are those of the source. Calls come from the whole dose curve; as a rule, active = well fitted inhibition curve with a large enough effect; inconclusive = small, poorly fitted or top-dose-only effect; inactive = flat fitted curve, though single readings scatter. Square brackets hold non-standard residues; d marks the D form. Peptide text beside a SMILES is read from it. * marks the point of attachment. Dolaproine = CO[C@@H]([C@@H]1CCCN1)[C@@H](C)C(=O)O; Dil = CC[C@H](C)[C@H](NC)[C@@H](CC(=O)O)OC; NMe2Val = CC(C)[C@@H](C(=O)*)N(C)C; X1 = C[C@@H](N*)[C@@H](O)c1ccccc1; NMeV = CN[C@H](C(=O)O)C(C)C

The test in a line: Identification of antibody-drug conjugate (ADC) payloads which are substrates of ATP-binding cassette drug efflux transporters: ABCB1-HeLa-KB-8-5-11 cell line. The conditions noted are these: KB-8-5-11 (P-gp overexpressing HeLa) viability, CellTiter-Glo, 48 h. From the text: Antibody-drug conjugates (ADCs) feature an antibody recognizing a specific protein joined to a potent toxic payload. Numerous antibody-drug conjugates have received FDA approval; however, clinical resistance arises. Resistance mechanisms include decreased expression or mutation of the antibody target, impaired payload release, or increased expression of ATP-binding cassette (ABC) efflux transporters associated with multidrug resistance. We therefore sought to characterize the interaction of ABC multidrug transporters with ADC payloads. We performed a high-throughput screen with 27 common ADC payloads using cells lines expressing ABC transporters P-glycoprotein (P-gp, encoded by ABCB1) or ABCG2 (encoded by ABCG2). Confirmatory assays were also performed using cells transfected to express P-gp, ABCG2, or MRP1 (encoded by ABCC1). Several commonly used ADC payloads were substrates of P-gp, including calicheamicin gamma1, monomethyl auristatin E, DM1, and DM4. All the pyrrolobenzodiazepines tested - SJG136, SGD-1882, SG2057, and SG3199 - were substrates of P-gp, ABCG2, and MRP1. […] These findings highlight the risk of transporter-mediated resistance with certain ADC payloads and underscore the importance of selecting payloads that evade ABC transporter recognition in future ADC development.
HEK-293 cells were transfected with empty vector (pcDNA) or vector containing the human ABCB1 (MDR-19), ABCG2 (R-5), or ABCC1 gene (MRP1) and were maintained in EMEM with 2 mg/mL G418 added to maintain transporter expression. The HeLa derivative KB-3-1 and the P-gp overexpressing KB-8-5-11 subline were maintained in DMEM; KB-8-5-11 additionally received 100 ng/mL colchicine. H460 parental cells were obtained from the Division of Cancer Treatment and Diagnosis Tumor Repository, National Cancer Institute at Frederick, MD and were cultured in RPMI. The ABCG2 expressing subline H460 MX20 was generated by selecting H460 cells in 20 nM mitoxantrone. Media in all cases was supplemented with 10% FBS and 1% penicillin-streptomycin. We explored 27 common ADC payloads, in two orthogonal, paired cell line sets-a drug selected and transfected set for each transporter--to identify substrates of the ABC transporters P-gp and ABCG2. Compounds were sourced from Levena Biopharma (San Diego, CA), Selleck Chem (Houston, TX), ChemieTek (Indianapolis, IN), or Microsource Discovery Systems (Gaylordsville, CT). Screening was performed as previously described. Briefly, cells were plated at a density of 500 cells/well in 1536 well plates with compounds added using a 1536-head pin tool (Kalypsys, San Diego CA). Cells were incubated with cytotoxic drugs and processed with CellTiter Glo reagent (Promega, Madison, WI) to determine viability after 48 hours. P-gp substrates were identified by comparing compound activity between paired sets of low-expressing (sensitive) and over-expressing (resistant) cell lines.
A general note: In ATP-based viability assays light output follows the ATP content of the culture.
Turning to `CC[C@H](C)[C@H](NC(=O)[C@H]1CCCCN1C)C(=O)N(C)[C@H](C[C@@H](OC(C)=O)c1nc(C(=O)O)cs1)C(C)C`, the Potency was 4.2 µM (active).

For the molecule `COc1cc2cc(c1Cl)N(C)C(=O)C[C@H](OC(=O)[C@H](C)N(C)C(=O)CCS)[C@]1(C)OC1[C@H](C)C1C[C@@](O)(NC(=O)O1)[C@H](OC)/C=C/C=C(\C)C2` (some centres not stated), the Potency is 0.106 µM (active).

As for `CC[C@H](C)[C@@H]([C@@H](CC(=O)N1CCC[C@H]1[C@H](OC)[C@@H](C)C(=O)N[C@H](C)[C@@H](O)c1ccccc1)OC)N(C)C(=O)[C@@H](NC(=O)[C@H](C(C)C)N(C)C)C(C)C`, the Potency is 0.0529 µM (active).

On to `CC[C@@]1(O)C(=O)OCc2c1cc1n(c2=O)Cc2cc3ccccc3nc2-1`, for which the Potency was 0.334 µM (active).

On to `COc1cc2cc(C(=O)N3C[C@@H](CCl)c4c3cc(O)c3ccccc43)[nH]c2c(OC)c1OC`, for which the Potency is 0.0013 µM (active).

On to `COc1cc2cc(c1Cl)N(C)C(=O)C[C@H](OC(=O)[C@H](C)N(C)C(=O)CCC(C)(C)S)[C@]1(C)OC1[C@H](C)C1C[C@@](O)(NC(=O)O1)[C@H](OC)/C=C/C=C(\C)C2` (some centres not stated), for which the Potency was 0.0265 µM (active).

With `CC[C@H](C)[C@H](NC(=O)[C@H]1CCCCN1C)C(=O)N(C)[C@H](C[C@@H](OC(C)=O)c1nc(C(=O)N[C@@H](Cc2ccccc2)C[C@H](C)C(=O)O)cs1)C(C)C`, the Potency is 0.0106 µM (active).

As to `CC[C@H](C)[C@@H]1NC(=O)CNC(=O)[C@H]2Cc3c([nH]c4cc(O)ccc34)S(=O)C[C@H](NC(=O)CNC1=O)C(=O)N[C@@H](CC(N)=O)C(=O)N1C[C@H](O)C[C@H]1C(=O)N[C@@H]([C@@H](C)[C@@H](O)CO)C(=O)N2` (some centres not stated), the Potency was 4.72 µM (active).

`CC[C@H](C)[C@@H]([C@@H](CC(=O)N1CCC[C@H]1[C@H](OC)[C@@H](C)C(=O)N[C@@H](Cc1ccccc1)C(=O)O)OC)N(C)C(=O)[C@@H](NC(=O)[C@H](C(C)C)N(C)C)C(C)C` (NMe2Val-V[Dil][Dolaproine]F-OH): the Potency was 0.265 µM (active).

Consider `COc1cc2cc(c1Cl)N(C)C(=O)C[C@H](OC(=O)C(C)C)[C@]1(C)O[C@H]1[C@H](C)[C@@H]1C[C@@](O)(NC(=O)O1)[C@H](OC)C=CC=C(C)C2`, for which the Potency is 0.0047 µM (active).

Take `COc1cccc2c1C(=O)c1c(O)c3c(c(O)c1C2=O)C[C@@](O)(C(=O)CO)CC3OC1CC(N2CCOC(OC)C2)C(O)C(C)O1` (some centres not stated): the Potency is 0.0133 µM (active).

With `CC[C@H](C)[C@@H]([C@@H](CC(=O)N1CCC[C@H]1[C@H](OC)[C@@H](C)C(=O)N[C@H](C)[C@@H](O)c1ccccc1)OC)N(C)C(=O)[C@@H](NC(=O)[C@@H](NC)C(C)C)C(C)C` (H-[NMeV]V[Dil][Dolaproine]-X1), the Potency was 0.211 µM (active).
